# Results as given in article PMC12136788.
# Where a chain is given by its changes, count along the chain named. Whole data set: some 24,000 sequences, median “enrichment r” near 0.99, cut for the highest 2% near 3.7. The full list was thinned out, with the highest values kept by preference.
# T1: UNK ZnF1-3 (human, UniProt Q9C0B0 31-174)
# T1 sequence: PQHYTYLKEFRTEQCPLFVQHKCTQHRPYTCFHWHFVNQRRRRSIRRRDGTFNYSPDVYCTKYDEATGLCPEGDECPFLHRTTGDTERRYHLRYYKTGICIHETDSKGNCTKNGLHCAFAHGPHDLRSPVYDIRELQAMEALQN
# B1: chr12:3264740:3264741:-_ENSMUSG00000020671_ENSMUST00000021001|mus_mus|FALSE|FALSE (ssRNA)
# RNA: GGGAGUUCUACAGUCCGACGAUCCCAUAUCUGUAGCUUGAUCUUCUUUCCUUGUAGUUCCACUGUUUUGAUCUUAAAGUCUAUUCCUAUGGUGGAAAUAAAGGUGGUAUUGAAGGCAUCGUCCGAAAAACGAAAAAGGACGCACAACAGAGGAUUGAGCAUCA
# B2: chr7:92085846:92085847:+_ENSG00000157259_ENST00000287957|hu_mus|FALSE|FALSE (ssRNA)
# RNA: GGGAGUUCUACAGUCCGACGAUCGUUAAAACUGAGGCUUUAUACCUGCGAAGUAAGUAUGUCCCAGGUUUGGUUUUGUAACUACAAGUGGUUGGCAACUGUUUCCUUAAUAGUUAUCGCAGGAGUAGGUCCAACGUGAGUCCACAACAGAGGAUUGAGCAUCA
# B3: chr21:34877999:34878000:-_ENSG00000159131_ENST00000381815|hu_hu|motif|central (ssRNA)
# RNA: GGGAGUUCUACAGUCCGACGAUCGUCAAUUGCACUGUCAAAUUCUACACGAUUUUUAUACAGUUUAUGAUUAAUUACUCGGGUGGGAAUACCAGCUCUUUCCGCUUUAUCUAACCCAGCUACUGCGGCUUUGUUGGAGAUAACCAACAGAGGAUUGAGCAUCA
# B4: chr4:109959894:109959895:-_ENSMUSG00000028546_ENSMUST00000106598|mus_mus|motif|central (ssRNA)
# RNA: GGGAGUUCUACAGUCCGACGAUCGCUUCGACUCUUCUCUUAAAAUUUGCAAAGGUUUCAGAAUAUACUUAAAAAUGACGGCGGUUGUUUUAUAUAUAUAUAUAUUAAAGAUCCACAGACCACAGUGUGGAUGAUUGUAAAGUACAACAGAGGAUUGAGCAUCA
# B5: 72560208_72560328_3170_3pUTR_ENSMUSG00000056429_ENSMUST00000070524|mouse|control|control (ssRNA)
# RNA: GGGAGUUCUACAGUCCGACGAUCUCCUAAAAAUUAGCGGAGAGUAUACCUAGAUAAUUUCUUUAAAAAAAAAAAAGUGGACUUCUGUGAUGAUAAAAAUGUUUUUAGUUUAUAGUGUGGAGUUUUCAGAUGAUUAGAGAAAGUCAACAGAGGAUUGAGCAUCA
# B6: chr1:60041781:60041782:+_ENSMUSG00000041040_ENSMUST00000036540|mus_hu|mus_mus_mus_hu_False|38_58 (ssRNA)
# RNA: GGGAGUUCUACAGUCCGACGAUCAAGUUUACAAUAGUAAAGUAAAUGCAGUAGUGGCAAAUUUUCUUUUAUUUUCCUUCCUAAAAGAAAAUCUUUAGAUCUCAGUUCUAGUCUUGGACAUAGUGAAAGCUAUAAAUUCUGACUCAACAGAGGAUUGAGCAUCA
# B7: chr22:28376736:28376737:-_ENSG00000100154_ENST00000397906|hu_hu|FALSE|FALSE (ssRNA)
# RNA: GGGAGUUCUACAGUCCGACGAUCAUUUUAGAAUUACCUAAAAGAUACUUACUUAUCUAAAUUCUCCAACUAAACUCAGUACUAAUACGACUUUCAGCAUUUCCUUUCUUUAUAAAAUAAAUUAAUGGUUACCCCUAACUAGAUCAACAGAGGAUUGAGCAUCA
# B8: chr2:23028566:23028567:+_ENSMUSG00000026775_ENSMUST00000028117|mus_mus|FALSE|FALSE (ssRNA)
# RNA: GGGAGUUCUACAGUCCGACGAUCGGUCUUCUGUGUAAGAGCUUGAGCUUUGAGAAAACCCUCUGCAAAACCAGUUUUAAAUGCAUCUUGGUGAGCUUCAGGUAUGUUUUUAGUUUUCAUAAGUUUGUCCAAACUCUCAAGAUCCAACAGAGGAUUGAGCAUCA
# B9: chr4:109959894:109959895:-_ENSMUSG00000028546_ENSMUST00000106598|mus_mus|FALSE|FALSE (ssRNA)
# RNA: B4 RNA with G79U, G80A, G82U, G83A
# B10: chr2:179803060:179803061:+_ENSMUSG00000039086_ENSMUST00000041126|mus_mus|FALSE|FALSE (ssRNA)
# RNA: GGGAGUUCUACAGUCCGACGAUCAUGUAAAAAAAAAAAAAAUCACCCAAUUCUCACUGUAUAAAACUUGUCCUUUUCAUUUGAAAGAACGUAAUAAAGUUAUUUGGAUUCAUUAAAAAUGCAGUGUGGAUUUCAGACUUCCCUCAACAGAGGAUUGAGCAUCA
# B11: chr18:25531195:25531196:-_ENSG00000170558_ENST00000399380|hu_mus|motif|central (ssRNA)
# RNA: GGGAGUUCUACAGUCCGACGAUCCUUUUUUUUUUUUUGUGUGUAAUUUUUUUGGUACAAAUUAUGUAAAACACUUGUGCGGAGAACUUUUACCCCUCCCCAAAACGAAACAAACAAAAAGAAAAUAAAAAAAUUUAAAAAAAACAACAGAGGAUUGAGCAUCA
# B12: chr19:15271055:15271056:-_ENSG00000074181_ENST00000263388|hu_mus|motif|central (ssRNA)
# RNA: GGGAGUUCUACAGUCCGACGAUCAUAUAUAUUUUGUAAAAAAUAAUAAUAAUAAUAAGUUUGUUUAAAUGAAUUUGUCUCGGUACAAAAUGUAAAAAAGAAAAAAAUAAUAACUCACUCUUGUCAGAGUGUGAGACAAUGAGACAACAGAGGAUUGAGCAUCA
# B13: chr7:141450121:141450122:+_ENSG00000106028_ENST00000265304|hu_mus|hu_hu_hu_mus_True|8_98 (ssRNA)
# RNA: GGGAGUUCUACAGUCCGACGAUCUCAUCCGUUCUAUUCCUUCUCUUUUGUCUGGUCACUCAGAAAUAUAAUGUUAUCAGCUAUGAUUGUUGUUGCUUGCCGCCUCACAUUGUUUUUAUCCAUGUACUCACCAUAGUCCACUUUCAACAGAGGAUUGAGCAUCA
# B14: chr4:17845017:17845018:+_ENSG00000109805_ENST00000514176|hu_mus|hu_hu_hu_mus_False|48_108 (ssRNA)
# RNA: GGGAGUUCUACAGUCCGACGAUCGCUUCCUAACUUAGUAUCUUCAUUAAGGAACUCUGCAAGGUUAAGUUUACUUUUCUGUAGCGCGCGGUUUUGGGCUCGUCUGGGUAAUCUCAUCUUCAUUUCUGAUGGUGGUUCAUGAUCCAACAGAGGAUUGAGCAUCA
# B15: chr8:67197462:67197463:-_ENSMUSG00000031604_ENSMUST00000034015|mus_mus|FALSE|FALSE (ssRNA)
# RNA: GGGAGUUCUACAGUCCGACGAUCUCCGAACUGACCAGUGUAUGUAAAAGGCUUAAAAGGCAACGUCAACUUCAGCCUCCUAUGGCAUGAAGUGGUGAGUUGUACAUUAAUACUUCCUCCAGUUCCCGAAACCUUUUGGUGAGGCAACAGAGGAUUGAGCAUCA
# B16: chr5:150025729:150025730:+_ENSMUSG00000041264_ENSMUST00000121416|mus_mus|FALSE|FALSE (ssRNA)
# RNA: GGGAGUUCUACAGUCCGACGAUCCACGAAGGCUCUCUUCUGAUCUUCUUUCCGAGGCUGAUUCUGUGCUGACCUGGCUGCUACUGUUUUAGAAGACGCUGUGGUUUCUCGUUUUCUCAAAUUAGAUGCCUGAGAUUUACCAGGCAACAGAGGAUUGAGCAUCA
# B17: chr8:87797514:87797515:-_ENSMUSG00000031696_ENSMUST00000034131|mus_hu|motif|central (ssRNA)
# RNA: GGGAGUUCUACAGUCCGACGAUCAUUAUGGAAUCCACCUGGUCUUGAGAGACAAUUUCUGUGUUAUAAUCCAGAACAUUACGGAGCACAUAACAACUCAUGCUCUUUCUGGACUCGUAGUCAAAGUACUCAAAGAGUGGGUGACAACAGAGGAUUGAGCAUCA
# B18: 107145582_107145702_897_CDS_ENSG00000125266_ENST00000245323|human|control|control (ssRNA)
# RNA: GGGAGUUCUACAGUCCGACGAUCGAGCGACAGCGUGGUCGUGUGCUGCGGCGAGUGCUUCCUGUGUCUCCUCCGGUACUUCAGCAAGAGGACCACCAGCGUGAUGAUGAUGACGAUGAAGAUGAUGCAUCCUGAAGCAAUCCCCAACAGAGGAUUGAGCAUCA
# B19: chr9:115598534:115598535:+_ENSG00000148158_ENST00000374232|hu_mus|FALSE|FALSE (ssRNA)
# RNA: GGGAGUUCUACAGUCCGACGAUCCAGCUUAUAGCCUCCGGUGACGUGCUUGACUGACUCACCCACUCUGCUCAGCAAUGCUAUCCCUUGCUUCUUGUAGGCAUUCAGGUCCUUAGCAGUGAGGAACACAUUGAAGUGUUCAUUCAACAGAGGAUUGAGCAUCA
# B20: chrX:165757501:165757502:-_ENSMUSG00000031352_ENSMUST00000112115|mus_hu|FALSE|FALSE (ssRNA)
# RNA: GGGAGUUCUACAGUCCGACGAUCGCAGGAGCAGAUGGAGACAAACCCAUGGCUGGAAACAGUGUUGACUGUAAACAAUUUUAAAUUUCCACCUGCUCCAGCCCGUGGUCCCCAGACCAAACCGGCCGCGGCCAGCCUGCCCUUCAACAGAGGAUUGAGCAUCA
# B21: chr10:33190432:33190433:-_ENSG00000150093_ENST00000302278|hu_mus|hu_hu_hu_mus_True|58_98 (ssRNA)
# RNA: GGGAGUUCUACAGUCCGACGAUCUACAUUUUCCAAACCUGCACAUGAAUAAAACCCUGGCCACAGAGCCCCAAAACUACCUAACUGUGACUAAGAUGCUGCUGCUGUGAGCUUGGUGUUGCAAAAUCCGCCUGAGUAGGAUUCCAACAGAGGAUUGAGCAUCA
# B22: 10529348_10532452_191_CDS_ENSG00000160049_ENST00000377038|human|control|control (ssRNA)
# RNA: GGGAGUUCUACAGUCCGACGAUCCAGGGUGACUGGUGUCAGGGACUUAUCAAUGGCCAGAAUGUCACAGGCCUUGCUCCUCAGGUCUUCGAGGCAGGAGGCGGCCACGCCGUGCUGUUCGCGGCUGUAGUUGCGGCGCAGCAGCAACAGAGGAUUGAGCAUCA
# Target: T1, UNK ZnF1-3
# Test: nsRBNS (natural sequence RNA bind-n-seq); RBNS binding buffer (assumed for nsRBNS): 25 mM Tris pH 7.5, 150 mM KCl, 3 mM MgCl2, 0.01% Triton X-100, 500 ug/ml BSA, 20 U/ml SUPERase-In, 4 C; UNK is unkempt and MSI1 is Musashi-1; names of the RNAs are library labels; protein concentration not given here; high values mean tight binding
row,Binder,binding signal [enrichment R]
1,B1,1.8
2,B2,0.838
3,B3,0.651
4,B4,3.36
5,B5,8.87
6,B6,0.462
7,B7,1.4
8,B8,1.2
9,B9,4.13
10,B10,5.86
11,B11,3.31
12,B12,11.3
13,B13,0.398
14,B14,0.472
15,B15,0.838
16,B16,0.579
17,B17,0.988
18,B18,1.32
19,B19,0.557
20,B20,0.781
21,B21,1.55
22,B22,0.999
